Screening data: PubChem BioAssay, National Center for Advancing Translational Sciences (NCATS)
This excerpt belongs to a sample that is enriched for hits.
LmPK inhibitor – LmPK (Leishmania mexicana) enzyme inhibition; Q27686; purified LmPK, Kinase-Glo ATP luminescence, 1 h; Potency, µM (top dose mostly 57.5 µM), without a hit: at the top dose activity change, negative = inhibition, usual class: inhibitors; 290,000 compounds, 0.37% hits; further: potency means the concentration at half of the fitted maximal effect; on the % scale 0 is the no-effect control and ±100 the full control effect
Target sequence (Q27686 whole entry, looked up): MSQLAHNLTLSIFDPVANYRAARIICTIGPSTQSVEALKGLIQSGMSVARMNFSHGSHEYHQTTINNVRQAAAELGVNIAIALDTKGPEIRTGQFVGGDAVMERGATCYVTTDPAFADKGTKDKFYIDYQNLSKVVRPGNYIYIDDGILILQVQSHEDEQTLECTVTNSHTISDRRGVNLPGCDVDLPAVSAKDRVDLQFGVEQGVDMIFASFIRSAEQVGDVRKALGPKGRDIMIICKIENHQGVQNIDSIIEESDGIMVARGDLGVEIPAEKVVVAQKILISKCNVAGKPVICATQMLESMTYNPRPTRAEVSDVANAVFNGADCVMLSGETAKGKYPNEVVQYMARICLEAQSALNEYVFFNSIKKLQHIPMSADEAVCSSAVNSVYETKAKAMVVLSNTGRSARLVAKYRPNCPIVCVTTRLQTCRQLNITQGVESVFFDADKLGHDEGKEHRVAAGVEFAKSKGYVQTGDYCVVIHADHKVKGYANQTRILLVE
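Screened at intermediate enzyme activity to detect both inhibitors and activators: LmPK at 0.1 nM, with a 0.5 nM enzyme column as activation reference. PEP 0.5 mM, ADP 0.1 mM; ATP detected by luminescence after 1 h.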
Cycloheximide cs – affects cycloheximide protein synthesis inhibition readout, counter-screen; cell reporter, cycloheximide protein synthesis inhibition counterscreen; max response, %; AID 2314; 300,000 compounds, 12% hits; in the data active means max response mostly above about 13%, no sharp cut-off; inactive means mostly below about 14%; further: read at 38.3 µM for the half of the compounds with a filed dose; 0% is about no effect
Tb PYK inh – inhibitors of Trypanosoma brucei pyruvate kinase; Potency, µM (series often up to 76.8 µM), without a hit: top-dose activity, negative = inhibition, most hits filed as inhibitors; 410,000 compounds, 0.12% hits; TbPYK enzyme, Kinase-Glo Plus ATP luminescence, 45 min; AID 624173; Q57TT1; further: potency means the concentration at half of the fitted maximal effect; on the % scale 0 is the no-effect control and ±100 the full control effect; nearly all actives have a fitted effect of over 50% in size
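Glycolytic pyruvate kinase of T. brucei was incubated with substrate, test compound and 130 uM ADP for 45 minutes at room temperature. Luminescent Kinase-Glo Plus signal was measured after 10 minutes.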
Shiga toxin inh – blocks Shiga toxin action in Vero cells | Vero cells, Shiga toxin protein synthesis inhibition reporter | inhibition, % at 38.7 µM | 290,000 compounds, 9.2% hits | AID 2315; in the data active means inhibition mostly above about 28%, no sharp cut-off; inactive means mostly below about 43%; further: 0% is about no effect
Sm TGR inh – blocks Schistosoma mansoni thioredoxin glutathione reductase; Q962Y6; purified TGR, DTNB reduction, TNB absorbance 405 nm; Potency, µM (series often up to 114 µM), for the others: at the top dose activity change, negative = inhibition, most hits filed as inhibitors; 360,000 compounds, 3% hits; AID 485364; further: potency means the concentration at half of the fitted maximal effect; on the % scale 0 is the no-effect control and ±100 the full control effect; nearly all actives have a fitted effect of over 60% in size
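Kinetic colorimetric format: TGR-catalysed, NADPH-driven DTNB reduction monitored via TNB absorbance. Enzyme dispensed at 20 nM; compound exposure 15 min at room temperature before reaction start.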
FBPA Giardia inh – inhibitors of Giardia lamblia fructose-1,6-bisphosphate aldolase; 290,000 compounds, 0.71% hits; purified Giardia FBPA; Potency, µM (titrated, usually from 59.6 µM), without a hit: at the top dose activity, negative = inhibition, usual class: inhibitors; A8B2U2; further: potency means the concentration at half of the fitted maximal effect; on the % scale 0 is the no-effect control and ±100 the full control effect; nearly all actives have a fitted effect of over 55% in size
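40 nM FBPA preincubated 10 min at RT with compound (up to 57.5 uM final), then substrate plus GAPDH/TPI/NAD/arsenate coupling and diaphorase/resazurin added. Fluorescence read after 20 min at RT, 525/598 nm.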
* marks the source's active call; other numbers are inactive results; i = inactive; ? = inconclusive; nt = no result given; [ ] = another dose, or the depositor's remark. Unless noted, the call rests on the fitted dose curve; in most records, active means well fitted curve in the direction sought with a large enough effect; inconclusive means small, poorly fitted or top-dose-only effect, or another doubt; inactive means no such curve, though single readings can be large; an effect the other way counts as inactive or inconclusive.

SMILES	LmPK inhibitor	Cycloheximide cs	Tb PYK inh	Shiga toxin inh	Sm TGR inh	FBPA Giardia inh
CC(=O)/C(C#N)=C1\NC(=O)C(Cc2ccccc2C)S1 (configuration not stated)	5%	16*	-6%	27	-25%	0%
CCc1ccc(C(=O)/C=C2\Sc3ccccc3NC2=O)cc1	-3%	50*	7%	88*	-5%	-10%
COc1cc(C2CC(=O)Oc3cc(C)c(Cl)cc32)cc(OC)c1OC (configuration not stated)	nt	15	nt	i	nt	-15%[89.2 µM]
CCCCN1C(=O)C(CC(=O)NCc2ccco2)CC(C(=O)N(CC)CC)=C1C (configuration not stated)	nt	nt	-2%	nt	nt	nt
C=CCn1c(O)c(CN2CCN(Cc3ccccc3)CC2)c(C)c(C#N)c1=O	1%	9	3%	-14	45µM*	?
O=C(NCCc1ccc(Cl)cc1)c1ccc(Br)s1	8%	45*	3%	55*	-4%	-1%
C/C(=N\NC(=O)CNc1ccccc1)c1ccccc1	1%	2	-1%	-6	0%	0%
Cn1c(=O)c2sccc2n2c(CCCC(=O)NCc3ccccc3)nnc12	nt	nt	-3%	nt	20%	nt
Cc1cccc(NC(=O)Cn2cc(S(=O)(=O)c3ccc(F)cc3)c(=O)c3cc4c(cc32)OCO4)c1	nt	nt	-13%	nt	-5%	nt
O=S(=O)(c1cnccc1N1CCN(CCO)CC1)N1CCCCC1	0%	0	3%	-7	-18%	nt
Cc1cccc(C(=O)NC2CCN(CC(=O)NCc3ccccc3F)CC2)c1	11%	-5	7%	-4	-12%	-2%
O=C(c1cc(-c2ccccc2O)on1)N1CCOCC1	-13%	31*	-4%	80*	-1%	4%
O=C(Oc1c(CN2CCOCC2)cc(Cl)c2cccnc12)c1ccc(F)cc1	-1%	30*	-6%	38	-5%	?
O=C(NCCc1ccc(Cl)cc1)C(=O)NCC(c1ccc2c(c1)OCO2)N1CCOCC1 (configuration not stated)	nt	nt	4%	nt	10%	nt
CCn1c(C(=O)NCc2ccccc2C)cc2oc3ccccc3c21	nt	nt	-11%	nt	-5%	nt
Cc1cc2n(n1)SC(Nc1cccc3ccccc13)N2 (configuration not stated)	1%	27*	-6%	52*	?	-7%
CCOc1ccc(N=CC2=C(O)CC(c3ccco3)CC2=O)cc1 (configuration not stated)	3%	8	-2%	8	-12%	3%
COc1ccc(C(=O)O/N=C(/c2ccccc2)c2ccncc2)cc1OC	8%	-5	6%	-19	-1%	4%
O=C(CN1C(=O)C(c2ccc(F)cc2)=NC12CCCCCC2)Nc1ccccc1Cl	nt	nt	5%	nt	6%	nt
CCCOC(=O)c1ccc(NC(=O)Cc2cccs2)cc1	5%	35*	-5%	51*	114%	-2%
Cc1c(C)c(C)c2[nH]c(-c3ccc4c(c3)OCO4)nc2c1C	9%	27*	-10%	68*	8%	-2%
CCOc1ccccc1NC(=O)Cn1cc(C(=O)c2ccc(Cl)cc2)c(=O)c2ccc(C)nc21	nt	nt	-9%	nt	5%	nt
CCc1ccc(-n2nc(C)c3c(C)cc(=O)n(CC(=O)NCc4ccc(C)cc4)c32)cc1	nt	nt	-3%	nt	-5%	nt
CC(/C=N/N1CCN(c2ccccc2)CC1)=C\c1ccco1	13µM*	44*	?	37	-11%	1%
C[C@@H]1CC=C[C@H]2[C@H]1C(=O)N(Cc1ccccc1)[C@H]2c1ccoc1	2%	-3	1%	-5	20µM*	-2%
SMILES	LmPK inhibitor	Cycloheximide cs	Tb PYK inh	Shiga toxin inh	Sm TGR inh	FBPA Giardia inh
COc1ccc(-c2csc3nc(C)nc(N4CCN(c5ccc(C(C)=O)cc5)CC4)c23)cc1OC	15%	31*	-3%	65*	-4%	-2%
COc1ccc(-c2ncc(CN3CCN(CCC(C)C)C(CCO)C3)cn2)cc1 (configuration not stated)	0%	33*	2%	66*	-13%	1%
O=C(Nc1cccc(S(=O)(=O)N2CCOCC2)c1)c1ccccn1	2%	11	1%	30	12%	-25%
CCOC(=O)c1ccc(NC(=O)C(CC)Sc2nc3ncccc3[nH]2)cc1 (configuration not stated)	nt	nt	4%	nt	1%	nt
Cc1cccc(C(=O)Nc2nc3c(s2)CCCC3)c1	nt	nt	-8%	nt	4%	nt
CC12CCC(=O)N1C(C(=O)Nc1nnc(SCc3ccccc3F)s1)CS2 (configuration not stated)	?	20*	-8%	56*	5%	nt
O=C1c2ccccc2C(=O)c2c1cccc2N1CCOCC1	-14%	27*	-6%	79*	2%	-11%
O=[N+]([O-])c1ccccc1/C=N/n1c(-c2cccnc2)n[nH]c1=S	6%	-5	?	-7	3%	-13%
CC(NC(=O)CCCC1=NS(=O)(=O)c2ccccc2N1)c1ccccc1 (configuration not stated)	nt	nt	3%	nt	-3%	nt
COC(=O)c1ccc(COC(=O)c2ccc(SC)cc2OC)cc1	1%	21*	-3%	45*	-2%	1%
CCc1nnc(NC(=O)c2cc3ccccc3oc2=O)s1	-1%	11*	-6%	-3	5%	1%
CCOc1ccc(OCc2ccc(C(=O)NCc3cccnc3)o2)cc1	-3%	14	2%	-4	-8%	nt
O=C1/C(=C\c2ccc3ccccc3c2)CCCc2ccccc21	-16%	60*	-5%	73*	5%	-9%
COC(=O)c1ccccc1NC(=O)C1=CC(c2ccc(C)cc2)=NS(=O)(=O)N1C	nt	nt	1%	nt	-1%	nt
O=C(OCC(=O)N1CCc2ccccc21)C1=COCCO1	-4%	37*	-10%	56*	22µM*	-8%
C(=C\c1ccco1)/C=N/n1cnnc1	13%	4	-3%	26	28µM*	?
CC(=O)N1C(=O)/C(=C2\SC(=S)N(NS(=O)(=O)c3ccc(C)cc3)C2=O)c2ccccc21	2%	-1	-6%	-21	2.5µM*	-17%
COC(=O)c1ccccc1NC(=O)/C=N/O	-2%	-4	-3%	-19	0%	-1%
Cc1ccc(C(C)C)c(OCc2ccc(C(=O)N/N=C/c3ccc(O)c(O)c3)cc2)c1	-5%	14*	2%	59*	2%	?
